Composite z-score and z-score data for 17 compounds are collected here from PubChem BioAssay.

In assay [1] the test system is Human papillomavirus type 1a protein E7 (residues 44-93). In words: small molecules binding HPV E7 44-93 – biochemical, small-molecule microarray, residues 44-93, 635 nm fluorescence, primary screen (AID 1108).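 Further: E7 fragment applied at 1 µg/mL in TBST for 1 h at 4 C; score combines spot fluorescence with its signal to noise ratio.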 To be noted: fluorescence 635 nm, higher = more signal.
Assay [2] in a line: hepatitis C replication reporter changes, two-sided – Huh7 cells, luciferase reporter, HCV replication inhibitor project, primary screen (AID 1109).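 Further: huh7 hepatoma cells harbouring a luciferase neomycin HCV replicon reporter; luciferase luminescence as measure of HCV replicon replication; test concentration not given here.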 To be noted: Huh7 HCV replicon luciferase reporter, 48 h; higher = more signal.
The target in assay [3] is Left-right determination factor 2 (Homo sapiens) (UniProt O00292). In words: small molecules binding LEFTY2 protein – biochemical, small-molecule microarray, 635 nm fluorescence scan, primary screen (AID 1110). To be noted: higher = more signal.
Assay [4] deals with Calmodulin-1 (Homo sapiens) (UniProt P0DP23). In words: small molecules binding calmodulin-1 with EGTA – biochemical, small-molecule microarray, Cy5-labelled CALM1, profiling panel (AID 1111).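 Further: labelled calmodulin applied in Tris saline Tween buffer holding calcium plus EGTA and DTT.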 The note with it: Cy5-CALM1 binding fluorescence, higher = more signal.
For assay [5] the target is unchanged. In words: small molecules binding Ca-loaded calmodulin-1 – biochemical, small-molecule microarray, Cy5-labelled CALM1, plus calcium, artefact control for SMM control-protein annotation, profiling panel (AID 1112).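 Further: score merges spot fluorescence with signal to noise from triplicate slides.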 To be noted: Cy5-CALM1 binding fluorescence, higher = more signal.
Assay [6] can be described thus: probe aWnt5a binding to arrayed compounds – biochemical, biotinylated probe, 635/667 nm fluorescence, primary screen (AID 1113).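 Further: score merges 667 nm fluorescence intensity with signal-to-noise per printed feature.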 The note with it: small-molecule microarray, higher = more signal.
Assay [7] can be described thus: probe aShh binding to arrayed compounds – biochemical, biotinylated probe, 635/667 nm fluorescence, primary screen (AID 1114).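 Further: probe is biotin-labelled aShh protein from a stem cell growth factor screen; measures binding of labelled protein to compounds printed on the slide; score merges feature fluorescence at 667 nm with signal-to-noise.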 The note with it: small-molecule microarray, higher = more signal.
A short description of assay [8]: probe aNog binding to arrayed compounds – biochemical, biotinylated probe, 635/667 nm fluorescence, primary screen (AID 1115).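 Further: probe is biotinylated aNog protein used at 0.15 µg/mL for 1 h at 4 C; z-score combines 667 nm fluorescence of each spot with its signal to noise.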 The note with it: small-molecule microarray, higher = more signal.
In assay [9] the target is Torsin-1A-interacting protein 1 (Homo sapiens) (UniProt Q5JTV8). In words: compound microarray binding of lysate hLAP1 – cell lysate, small-molecule microarray, COS7 lysate, 635/667 nm fluorescence, primary screen (AID 1116). To be noted: 635 nm fluorescence, higher = more signal.
Assay [10] addresses Alpha-bungarotoxin (Bungarus multicinctus) (UniProt P60615). In words: compounds binding labelled alpha-BTX control protein – biochemical, small-molecule microarray, Alexa647 label, 635/667 nm fluorescence, artefact control for SMM control protein annotation, profiling panel (AID 1117). The note with it: alpha-BTX-A647 binding fluorescence, higher = more signal.

Molecules are shown by their SMILES.

Chain of Torsin-1A-interacting protein 1 (Homo sapiens) (Q5JTV8 whole entry, looked up): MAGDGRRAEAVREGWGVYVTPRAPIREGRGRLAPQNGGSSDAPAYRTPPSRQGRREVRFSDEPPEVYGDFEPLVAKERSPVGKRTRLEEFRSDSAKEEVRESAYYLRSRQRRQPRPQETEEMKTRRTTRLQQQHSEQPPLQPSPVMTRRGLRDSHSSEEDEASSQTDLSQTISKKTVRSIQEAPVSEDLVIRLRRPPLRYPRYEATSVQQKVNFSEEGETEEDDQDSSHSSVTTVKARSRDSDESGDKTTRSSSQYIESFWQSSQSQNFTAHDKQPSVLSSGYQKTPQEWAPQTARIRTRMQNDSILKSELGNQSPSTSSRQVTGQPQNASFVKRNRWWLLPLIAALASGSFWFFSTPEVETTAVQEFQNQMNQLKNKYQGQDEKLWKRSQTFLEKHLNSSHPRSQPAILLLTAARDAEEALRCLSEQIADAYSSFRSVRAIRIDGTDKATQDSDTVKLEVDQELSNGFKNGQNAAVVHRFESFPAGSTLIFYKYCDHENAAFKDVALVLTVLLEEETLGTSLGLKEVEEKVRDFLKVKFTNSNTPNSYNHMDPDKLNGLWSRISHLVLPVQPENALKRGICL
Chain of Left-right determination factor 2 (Homo sapiens) (O00292 whole entry, looked up): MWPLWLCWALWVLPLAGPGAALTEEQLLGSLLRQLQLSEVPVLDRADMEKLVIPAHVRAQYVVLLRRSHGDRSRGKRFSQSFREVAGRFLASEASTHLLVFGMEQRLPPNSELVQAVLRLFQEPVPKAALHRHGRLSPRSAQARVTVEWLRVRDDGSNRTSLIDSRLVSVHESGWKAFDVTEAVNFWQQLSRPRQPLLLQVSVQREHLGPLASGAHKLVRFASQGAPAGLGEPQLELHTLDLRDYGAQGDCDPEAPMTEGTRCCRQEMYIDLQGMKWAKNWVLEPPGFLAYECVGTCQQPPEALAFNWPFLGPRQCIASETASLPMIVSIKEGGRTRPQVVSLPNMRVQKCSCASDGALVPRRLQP
Chain of Alpha-bungarotoxin (Bungarus multicinctus) (P60615 whole entry, looked up): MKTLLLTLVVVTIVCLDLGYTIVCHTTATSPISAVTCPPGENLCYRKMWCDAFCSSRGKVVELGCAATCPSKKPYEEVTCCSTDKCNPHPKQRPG

`O=C(NCCO)C1=C[C@H](Oc2ccccc2I)[C@@H](O)[C@H](N(Cc2ccco2)C(=O)Cc2ccccc2)C1`: the composite z-score in [1] is -0.0509; in assay [3], 0.51; in assay [4], -0.0916; in assay [5], -0.671; in assay [6] it was 0.0057; in assay [7], -0.209. The composite z-score in assay [8] was 0.0129; in assay [9] it was 0.591; in assay [10], -0.0333. The compound also showed a z-score in [2] of 0.807.

Take `CNS(=O)(=O)c1ccc(C)cc1`: the composite z-score is 0.899 in [1]; 0.804 in assay [3]; -0.206 in assay [4]; -0.263 in assay [5]; -0.169 in assay [6]; -0.504 in assay [7]. The composite z-score is -0.138 in [8], -0.312 in assay [9] and 0.514 in assay [10]. The same compound gave a z-score in assay [2] of -0.376.

As to `COc1ccc(CCNC(=O)[C@@]2(Sc3ccc(C)cc3)CC(=O)N(C(C)C)[C@@H]2c2ccc(CO)cc2I)cc1`, the composite z-score in assay [1] is 0.536; in [3], -1.09; in assay [4] it was -0.434; in assay [5], 0.428; in assay [6] it was -0.225; in assay [7], -0.0553. Besides, the figures for the composite z-score in assay [8], in assay [9] and in assay [10] were 0.905, 0.341 and -0.333, respectively. The same compound displayed a z-score in [2] of -2.41.

Consider `O=C(N1CCCCC1)[C@]1(Cc2ccccc2)N=C(c2ccc(OCCCO)cc2)O[C@@H]1c1ccccc1`, for which the composite z-score stood at 1.42 in assay [1]; 0.0931 in assay [3]; 1.48 in assay [4]; 0.516 in assay [5]; 0.0744 in [6]; 0.446 in [7]. Also, the figures for the composite z-score in assay [8], in assay [9] and in assay [10] were 0.85, 0.252 and 0.977, respectively. Further, in assay [2], the z-score was -3.4.

For the compound `CCS[C@H]1[C@@H](C(=O)O)[C@H](c2ccc(C)cc2)N(S(=O)(=O)c2ccc(C)cc2)[C@@H]1CC`, the composite z-score in [1] is 1.39; in assay [3] it was 0.0041; in [4], 0.83; in [5], 0.0072; in [6], -0.1; in [7], -0.0035. Further, the composite z-score in assay [8] turned out to be 1.11; in [9], 0.827; in assay [10] it was 0.834. For the same compound, the z-score in [2] was 0.841.

For `COCCOC(=O)N1C(=O)[C@@]2(c3ccccc31)[C@H](c1ccccc1OCCO)N1[C@H](c3ccccc3)[C@H](c3ccccc3)OC(=O)[C@H]1[C@@H]2C(=O)N1CCN(c2ncccn2)CC1`, the composite z-score in [1] is 0.771; in assay [3] it was 0.567; in assay [4], 1.69; in assay [5] it was 0.614; in [6] it was -0.096; in [7] it was 0.199. The composite z-score in assay [8] was found to be 0.441; in assay [9], 1.24; in [10], 1.46. For the same compound, the z-score in [2] is -2.73.

Consider `C=C[C@H](OC)[C@@H](OC(=O)Nc1ccc(OC)cc1)c1ccc(O)c(F)c1`, for which the composite z-score in assay [1] is 0.625; in [3], -0.644; in [4], -1.25; in assay [5], -1.39; in assay [6], -0.28; in assay [7], 0.0952. The composite z-score in assay [8] was -0.478; in assay [9], 1.14; in assay [10], -1.56. In assay [2], this compound yielded a z-score of -0.276.

As for `COc1ccccc1CN1C(=O)c2ccccc2[C@@H](C(=O)NC2CC2)[C@@H]1c1ccc(CO)cc1`, the composite z-score was 0.0772 in [1]; 0.57 in assay [3]; 0.522 in assay [4]; -0.779 in [5]; -0.0512 in assay [6]; 0.257 in [7]. The composite z-score in assay [8] was -0.519; in [9], 0.0469; in assay [10], 1.3. This compound also came in with a z-score in assay [2] of -1.3.

In the case of `C=CCOC(=O)[C@H]1[C@@H]2C(=O)O[C@@H](c3ccccc3)[C@@H](c3ccccc3)N2[C@@H](c2ccc(OCCOC(=O)[C@@H]3C[C@@H]4C(=O)N[C@@H](CC(C)C)C(=O)N4[C@@H]3c3ccc(O)cc3)cc2)[C@]12C(=O)Nc1ccccc12`, the composite z-score in assay [1] was 1.12; in assay [3], 0.701; in assay [4] it was 2.5; in assay [5] it was 0.137; in assay [6], 0.0044; in assay [7] it was 0.14. Further, the composite z-score in assay [8] came out at 0.938; in assay [9], 1.75; in assay [10], 1.6. The compound also displayed a z-score in assay [2] of -1.47.

For the compound `C=CC[C@]1(C(=O)NCc2ccccc2)N=C(c2ccc(OCCCO)cc2)O[C@H]1c1ccccc1N=[N+]=[N-]`, the composite z-score was 1.44 in [1]; 0.201 in [3]; 1.96 in assay [4]; 0.901 in assay [5]; 0.0108 in [6]; 0.0875 in [7]. The composite z-score in assay [8] was -0.572; in assay [9], 1.44; in assay [10] it was 1.65. Moreover, the z-score in assay [2] was -0.368.

`COC(=O)[C@@]1(Cc2ccc(OC)cc2)[C@@H]2C(=CC(=O)[C@H]2CC(=O)C(=O)N2CCCC2)CN1C(=O)c1ccccc1`: the composite z-score in assay [1] is -0.514; in assay [3], -0.505; in assay [4] it was 0.946; in [5], 0.713; in [6], 0.368; in assay [7], 1.06. The values for the composite z-score in assay [8], in assay [9] and in [10] were 1.04, 0.674 and 0.15, respectively. The same compound had a z-score in assay [2] of -1.88.

Take `Cc1ccc(S[C@]2(C(=O)NCCCN(C)C)CC(=O)N(Cc3cc(C(F)(F)F)cc(C(F)(F)F)c3)[C@@H]2c2ccc(CO)cc2)cc1`: the composite z-score in assay [1] was -0.224; in assay [3], -0.286; in assay [4], 0.136; in [5], 0.499; in assay [6] it was -0.152; in assay [7], -0.0769. Moreover, the results for the composite z-score in [8], in [9] and in assay [10] were -0.29, 0.523 and 0.182, respectively. The z-score in assay [2] stood at 0.478.

Consider `C#C[C@H](O[Si](C#Cc1ccc(Oc2ccccc2)cc1)(C(C)C)C(C)C)c1ccccc1`, for which the composite z-score in [1] is 0.922; in [3] it was 0.764; in assay [4], -0.355; in assay [5], -0.571; in assay [6] it was -0.0519; in [7] it was -0.248. The composite z-score in assay [8] is -0.244; in [9], 0.692; in assay [10], 0.495. In assay [2], the z-score was -1.73.

`CC(C)=CCCC(C)=CC(O)C1C=CC2C(=O)N(C)C(=O)C2N1Nc1ccccc1` (stereo not given): the composite z-score is 1.45 in assay [1]; 0.457 in [3]; 1.99 in [4]; 0.73 in [5]; 0.0597 in assay [6]; -0.0362 in assay [7]. The results for the composite z-score in assay [8], in assay [9] and in assay [10] were 1.3, 0.524 and 2.04, respectively. Further, the z-score in assay [2] was -2.28.

Turning to `CCCCN1CC=CC23O[C@@H]4C=CCCOC(=O)C4[C@H]2C(=O)N(CCCCCCO)[C@@H]3C1=O` (stereo not given in full), the composite z-score in [1] is 0.748; in [3] it was -1.11; in assay [4], -0.235; in [5] it was -0.0631; in [6] it was -0.274; in assay [7], -0.117. Also, the composite z-score in [8] is -0.413; in assay [9], 0.999; in [10] it was -0.324. Besides, the z-score in assay [2] is -0.485.

On to `COC(=O)C(CC#Cc1ccc2c(c1)[C@]1(C(=O)N2)[C@H](c2ccc(OCCO)cc2)N2[C@H](c3ccccc3)[C@H](c3ccccc3)OC(=O)[C@H]2[C@@H]1C(=O)N1CCc2cc(OC)c(OC)cc2C1)C(=O)OC`, for which the composite z-score in assay [1] came out at 1.4; in [3], 0.459; in assay [4] it was 1.66; in assay [5], 0.236; in assay [6] it was 0.296; in [7] it was 0.191. The figures for the composite z-score in assay [8], in assay [9] and in assay [10] were -0.422, 1.58 and 1.77, respectively. In assay [2], the z-score was -1.01.

On to `NCCCCCNC(=O)[C@@H]1C[C@@H]2C(=O)N[C@@H](Cc3ccccc3)C(=O)N2[C@@H]1c1ccc(O)cc1`, for which the composite z-score was 1.37 in assay [1]; 0.406 in [3]; 1.18 in [4]; 1.16 in assay [5]; -0.0425 in [6]; -0.138 in [7]. Further, the figures for the composite z-score in assay [8], in [9] and in [10] were -0.144, 0.672 and 0.924, respectively. Further, the z-score in assay [2] is -0.471.
